The results in this text go back to PMC9911399, “Two distinct binding modes provide the RNA-binding protein RbFox with extraordinary sequence specificity”.

Substitutions are numbered along the chain they refer to; changes in the protein carry UniProt numbers. In all, about 16,000 sequences were measured (“ka relative to ugcaugu”: median about 0.096, highest 2% from about 0.35 on). The sample holds the highest values, similar sequences and a random draw of the others, so the mix is not that of the screen.

T1: RBFOX1 RRM RbFoxmut (Fox-RRM*) (Homo sapiens, UniProt Q9NWB1 109-208, R118D;E147R;N151S;E152T)
T1 sequence: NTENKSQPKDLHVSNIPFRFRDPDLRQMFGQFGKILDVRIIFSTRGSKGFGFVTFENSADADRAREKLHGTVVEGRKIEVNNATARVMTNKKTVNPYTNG

B1: GAGCUUG (DNA:RNA)
RNA: GGGAGACCGGAAUUCAGAUUGUCCGAGCUUGUUAAAUCCCGUCGUAGCCACCA
DNA 1: CAATCTGAATTCCGGTCTCCC
DNA 2: TGGTGGCTACGACGGGATT
B2: UGUGGCA (DNA:RNA)
RNA: GGGAGACCGGAAUUCAGAUUGUCCUGUGGCAUUAAAUCCCGUCGUAGCCACCA
DNA 1: CAATCTGAATTCCGGTCTCCC
DNA 2: TGGTGGCTACGACGGGATT
B3: CUAUUUC (DNA:RNA)
RNA: B1 RNA with G25C, A26U, G27A, C28U, G31C
DNA 1: CAATCTGAATTCCGGTCTCCC
DNA 2: TGGTGGCTACGACGGGATT
B4: AGUCAAC (DNA:RNA)
RNA: B2 RNA with U25A, G28C, G29A, C30A, A31C
DNA 1: CAATCTGAATTCCGGTCTCCC
DNA 2: TGGTGGCTACGACGGGATT
B5: AAUGCAG (DNA:RNA)
RNA: B1 RNA with G25A, G27U, C28G, U29C, U30A
DNA 1: CAATCTGAATTCCGGTCTCCC
DNA 2: TGGTGGCTACGACGGGATT
B6: GUGCAUA (DNA:RNA)
RNA: B1 RNA with A26U, U29A, G31A
DNA 1: CAATCTGAATTCCGGTCTCCC
DNA 2: TGGTGGCTACGACGGGATT
B7: UUGCAUG (DNA:RNA)
RNA: B1 RNA with G25U, A26U, U29A
DNA 1: CAATCTGAATTCCGGTCTCCC
DNA 2: TGGTGGCTACGACGGGATT
B8: UCUUGCA (DNA:RNA)
RNA: B2 RNA with G26C, G28U
DNA 1: CAATCTGAATTCCGGTCTCCC
DNA 2: TGGTGGCTACGACGGGATT
B9: GUGCAUC (DNA:RNA)
RNA: B1 RNA with A26U, U29A, G31C
DNA 1: CAATCTGAATTCCGGTCTCCC
DNA 2: TGGTGGCTACGACGGGATT
B10: UUGCAUA (DNA:RNA)
RNA: B1 RNA with G25U, A26U, U29A, G31A
DNA 1: CAATCTGAATTCCGGTCTCCC
DNA 2: TGGTGGCTACGACGGGATT
B11: GUGCAGA (DNA:RNA)
RNA: B1 RNA with A26U, U29A, U30G, G31A
DNA 1: CAATCTGAATTCCGGTCTCCC
DNA 2: TGGTGGCTACGACGGGATT
B12: GCGUGCA (DNA:RNA)
RNA: B2 RNA with U25G, G26C, U27G, G28U
DNA 1: CAATCTGAATTCCGGTCTCCC
DNA 2: TGGTGGCTACGACGGGATT
B13: GUUCAUC (DNA:RNA)
RNA: B1 RNA with A26U, G27U, U29A, G31C
DNA 1: CAATCTGAATTCCGGTCTCCC
DNA 2: TGGTGGCTACGACGGGATT
B14: UUGCAUC (DNA:RNA)
RNA: B1 RNA with G25U, A26U, U29A, G31C
DNA 1: CAATCTGAATTCCGGTCTCCC
DNA 2: TGGTGGCTACGACGGGATT
B15: GUGCAUG (DNA:RNA)
RNA: B1 RNA with A26U, U29A
DNA 1: CAATCTGAATTCCGGTCTCCC
DNA 2: TGGTGGCTACGACGGGATT
B16: UUGCAGA (DNA:RNA)
RNA: B1 RNA with G25U, A26U, U29A, U30G, G31A
DNA 1: CAATCTGAATTCCGGTCTCCC
DNA 2: TGGTGGCTACGACGGGATT
B17: UUGCGUC (DNA:RNA)
RNA: B1 RNA with G25U, A26U, U29G, G31C
DNA 1: CAATCTGAATTCCGGTCTCCC
DNA 2: TGGTGGCTACGACGGGATT
B18: ACGUAGU (DNA:RNA)
RNA: B1 RNA with G25A, A26C, C28U, U29A, U30G, G31U
DNA 1: CAATCTGAATTCCGGTCTCCC
DNA 2: TGGTGGCTACGACGGGATT
B19: CAACGCA (DNA:RNA)
RNA: B2 RNA with U25C, G26A, U27A, G28C
DNA 1: CAATCTGAATTCCGGTCTCCC
DNA 2: TGGTGGCTACGACGGGATT
B20: UGUAUAC (DNA:RNA)
RNA: B2 RNA with G28A, G29U, C30A, A31C
DNA 1: CAATCTGAATTCCGGTCTCCC
DNA 2: TGGTGGCTACGACGGGATT
B21: UUCCAAG (DNA:RNA)
RNA: B1 RNA with G25U, A26U, G27C, U29A, U30A
DNA 1: CAATCTGAATTCCGGTCTCCC
DNA 2: TGGTGGCTACGACGGGATT
B22: AUCGUGG (DNA:RNA)
RNA: B1 RNA with G25A, A26U, G27C, C28G, U30G
DNA 1: CAATCTGAATTCCGGTCTCCC
DNA 2: TGGTGGCTACGACGGGATT
B23: CGUUUCG (DNA:RNA)
RNA: B2 RNA with U25C, G28U, G29U, A31G
DNA 1: CAATCTGAATTCCGGTCTCCC
DNA 2: TGGTGGCTACGACGGGATT
B24: CAAAACG (DNA:RNA)
RNA: B1 RNA with G25C, G27A, C28A, U29A, U30C
DNA 1: CAATCTGAATTCCGGTCTCCC
DNA 2: TGGTGGCTACGACGGGATT
B25: GAGAGGA (DNA:RNA)
RNA: B1 RNA with C28A, U29G, U30G, G31A
DNA 1: CAATCTGAATTCCGGTCTCCC
DNA 2: TGGTGGCTACGACGGGATT
B26: CGAUGAG (DNA:RNA)
RNA: B2 RNA with U25C, U27A, G28U, C30A, A31G
DNA 1: CAATCTGAATTCCGGTCTCCC
DNA 2: TGGTGGCTACGACGGGATT
B27: CUAUGAG (DNA:RNA)
RNA: B1 RNA with G25C, A26U, G27A, C28U, U29G, U30A
DNA 1: CAATCTGAATTCCGGTCTCCC
DNA 2: TGGTGGCTACGACGGGATT
B28: GAAUGAG (DNA:RNA)
RNA: B1 RNA with G27A, C28U, U29G, U30A
DNA 1: CAATCTGAATTCCGGTCTCCC
DNA 2: TGGTGGCTACGACGGGATT
B29: GGAUGAG (DNA:RNA)
RNA: B1 RNA with A26G, G27A, C28U, U29G, U30A
DNA 1: CAATCTGAATTCCGGTCTCCC
DNA 2: TGGTGGCTACGACGGGATT
B30: GUAUGAG (DNA:RNA)
RNA: B1 RNA with A26U, G27A, C28U, U29G, U30A
DNA 1: CAATCTGAATTCCGGTCTCCC
DNA 2: TGGTGGCTACGACGGGATT
B31: GAUUGAG (DNA:RNA)
RNA: B1 RNA with G27U, C28U, U29G, U30A
DNA 1: CAATCTGAATTCCGGTCTCCC
DNA 2: TGGTGGCTACGACGGGATT

This assay addresses T1, RBFOX1 RRM RbFoxmut (Fox-RRM*). Briefly: EMSA; HiTS-Eq, 1 nM pool, 10 min; buffer printed only for the single-RNA assays: 10 mM Tris pH 7.5, 150 mM NaCl, 3.4 mM EDTA, 0.001% NP-40, 30 C. The settings on record: tags: His6 N-terminal (pET28a); label: 5' 32P. An outline of the steps:
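These values rest on relative association constants, computed from read-count changes of each RNA species versus the control reaction and normalised to the cognate motif. Reads came from free RNA recovered by 8% native PAGE after purified RbFox RRM (wild type or mutant) at increasing concentrations was equilibrated for 10 min in 50 µL with 1 nM of a 5′-radiolabelled pool with 7 randomized nucleotides and DNA-annealed flanks.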
In the case of B1, the binding signal was 0.253 KA relative to UGCAUGU.
In the case of B2, the binding signal was 0.136 KA relative to UGCAUGU.
On to B3, for which the binding signal is 0.0582 KA relative to UGCAUGU.
Consider B4, for which the binding signal is 0.0571 KA relative to UGCAUGU.
As to B5, the binding signal was 0.103 KA relative to UGCAUGU.
Consider B6, for which the binding signal was 0.153 KA relative to UGCAUGU.
B7: the binding signal was 0.909 KA relative to UGCAUGU.
On to B8, for which the binding signal was 0.205 KA relative to UGCAUGU.
With B9, the binding signal is 0.566 KA relative to UGCAUGU.
With B10, the binding signal is 0.23 KA relative to UGCAUGU.
On to B11, for which the binding signal is 0.12 KA relative to UGCAUGU.
Take B12: the binding signal is 0.225 KA relative to UGCAUGU.
Take B13: the binding signal is 0.0631 KA relative to UGCAUGU.
Turning to B14, the binding signal is 0.432 KA relative to UGCAUGU.
In the case of B15, the binding signal was 1.39 KA relative to UGCAUGU.
As for B16, the binding signal is 0.108 KA relative to UGCAUGU.
Take B17: the binding signal is 0.126 KA relative to UGCAUGU.
As to B18, the binding signal is 0.15 KA relative to UGCAUGU.
In the case of B19 it was 0.161 KA relative to UGCAUGU.
On to B20, for which the binding signal was 0.114 KA relative to UGCAUGU.
Take B21: the binding signal was 0.0952 KA relative to UGCAUGU.
As to B22, the binding signal is 0.124 KA relative to UGCAUGU.
In the case of B23 it was 0.17 KA relative to UGCAUGU; in that of B24, 0.0837 KA relative to UGCAUGU; in that of B25, 0.0596 KA relative to UGCAUGU.
In the case of B26 it was 0.133 KA relative to UGCAUGU.
Consider B27, for which the binding signal is 0.107 KA relative to UGCAUGU.
With B28, the binding signal is 0.983 KA relative to UGCAUGU.
In the case of B29 it was 0.225 KA relative to UGCAUGU.
With B30, the binding signal is 0.513 KA relative to UGCAUGU.
In the case of B31 it was 0.183 KA relative to UGCAUGU.
